# Source: PubChem (Johns Hopkins Ion Channel Center)
# The list is not random: actives were taken first. Their share in the collection is about 1.6%.
# KCNQ2 block: inhibitors of rat KCNQ2 potassium channel; B-score at 10 µM; actives 1.1% (n = 310,000); CHO-K1 KCNQ2, FluxOR thallium flux, 20 min; hits give low values;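 active = fluorescence ratio B-score at most minus 3 library SDs, with starting brightness B-score within 2 library SDs, cut at about -5.5 in these data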
# Target sequence (O88943 whole entry, looked up): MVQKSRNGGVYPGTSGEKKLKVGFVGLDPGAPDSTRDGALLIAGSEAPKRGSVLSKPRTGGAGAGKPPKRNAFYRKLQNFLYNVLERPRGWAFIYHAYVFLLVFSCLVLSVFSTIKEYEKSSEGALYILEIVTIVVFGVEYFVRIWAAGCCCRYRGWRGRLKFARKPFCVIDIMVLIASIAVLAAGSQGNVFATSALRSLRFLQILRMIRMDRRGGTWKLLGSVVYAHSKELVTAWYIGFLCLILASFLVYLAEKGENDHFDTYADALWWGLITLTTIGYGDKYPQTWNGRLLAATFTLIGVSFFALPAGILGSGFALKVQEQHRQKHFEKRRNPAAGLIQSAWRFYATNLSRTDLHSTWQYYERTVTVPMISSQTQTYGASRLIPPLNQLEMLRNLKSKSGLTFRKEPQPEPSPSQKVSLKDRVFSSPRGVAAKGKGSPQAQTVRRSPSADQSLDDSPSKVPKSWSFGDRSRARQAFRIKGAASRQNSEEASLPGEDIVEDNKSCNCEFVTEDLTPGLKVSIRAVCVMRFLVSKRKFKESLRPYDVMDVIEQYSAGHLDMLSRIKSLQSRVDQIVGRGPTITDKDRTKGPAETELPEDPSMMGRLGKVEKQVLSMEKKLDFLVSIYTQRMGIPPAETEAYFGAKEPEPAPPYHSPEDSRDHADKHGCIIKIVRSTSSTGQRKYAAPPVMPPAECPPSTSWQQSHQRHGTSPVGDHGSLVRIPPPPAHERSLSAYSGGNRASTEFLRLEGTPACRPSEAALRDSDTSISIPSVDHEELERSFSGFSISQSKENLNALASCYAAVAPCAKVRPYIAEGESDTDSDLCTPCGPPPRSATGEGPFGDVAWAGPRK
# KCNQ2 enhance: potentiators of rat KCNQ2 potassium channel; O88943; CHO-K1 KCNQ2, FluxOR thallium flux fluorescence; hits give high values; B-score at 10 µM; actives 0.54% (n = 310,000); AID 2239;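 active = fluorescence ratio B-score at least 3 SD of library B-scores, with initial fluorescence B-score within 3 of them, cut at about 5.3 in these data; same plate scores as AID 2156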;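 also: B-score of peak minus minimum over baseline fluorescence ratio after K+ and Tl+ stimulus; positive B-score means potentiation of KCNQ2 with more thallium influx and brighter signal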
# Starred values were filed as active, the others as inactive; i = inactive; x = not tested or not shown.
SMILES,KCNQ2 block,KCNQ2 enhance
Cc1cc(Br)c(NC(=O)CCl)c(Br)c1,i,6*
CC1=NN(c2ccccc2)C(=O)/C1=C/c1ccc(-c2ccc(C)c(C(=O)O)c2)o1,i,6.8*
CC12CCC(=O)N1C(C(=O)Nc1cc(C(F)(F)F)ccc1N1CCCCC1)CS2 (stereo not drawn),-6*,-6
CCNc1nc(NC(C)C)nc(NS(=O)(=O)c2ccc(C)cc2)n1,i,1
COC(=O)c1cn(C(=O)c2ccccc2)c2ccccc12,i,x
CC(C)C[C@@H](C(=O)NCc1ccco1)N1C(=O)N2CCc3c([nH]c4ccccc34)[C@@]2(C)C1=O,i,x
Cc1cc(C(=O)CCC(=O)NCc2ccccc2F)c(C)s1,i,x
COc1cc(NC(=O)C(Cc2ccccc2)n2cccc2)cc(OC)c1 (stereo not drawn),i,x
COC(=O)c1ccc(NC(=O)CCN2C(=O)C3C4CCC(C4)C3C2=O)cc1 (stereo not drawn),i,x
COC(=O)CN(c1ccc(F)cc1)S(=O)(=O)c1ccccc1,i,0.81
Cc1ccc(S(=O)(=O)N(CC#N)CC#N)cc1,i,x
COc1ccccc1Oc1nc([N+](=O)[O-])nn1CC(N)=O,i,0.4
CC(=O)N/C(=C\c1ccccc1)C(=O)OCc1cc(C)ccc1C,i,x
COc1ccc(CN(C(=O)CSc2nnc(-c3c[nH]c4ccccc34)o2)c2ccc(F)cc2)cc1OC,-7*,-7
O=C(NNC(=O)c1ccc(Cl)c(Cl)c1)c1cccnc1,i,x
Cc1[nH]c(=O)[nH]c(=O)c1S(=O)(=O)Nc1ccc(Br)cc1F,i,0.04
Cc1ccccc1Oc1cccc(C(=O)/C(C#N)=C/N(C)C)c1,i,0.88
COC(=O)CNC(c1ccccc1)c1cc(C)ccc1NS(=O)(=O)c1ccc(C)cc1 (stereo not drawn),i,x
O=C(Nc1ccccc1)N(Cc1ccccc1)CC(O)C(F)(F)F (stereo not drawn),i,x
Cc1ccccc1C(=O)O/N=C/c1c(N2CCOCC2)n(C)c2ccccc12,-7.6*,-7.6
Cc1nn2c(SCC(=O)c3cccs3)cc(C(C)(C)C)nc2c1-c1ccccc1,i,20*
O=C(NCc1ccccc1)C(c1ccccn1)N(C(=O)c1csnn1)c1ccccc1F (stereo not drawn),i,x
O=C(NC(NCc1cccnc1)C(Cl)(Cl)Cl)c1cccc2ccccc12 (stereo not drawn),-6.3*,-6.3
Brc1cccc(CNc2nc3ccccc3n2CCN2CCCCC2)c1,i,x
O=C(NCCS(=O)(=O)N1CCCCCC1)c1ccccc1,i,x
SMILES,KCNQ2 block,KCNQ2 enhance
CC(=O)c1c(C)n(-c2ccccc2Br)c2ccc(O)cc12,i,x
Clc1ccc(Cc2nnc(-c3ccccc3Br)o2)cc1,-5.9*,-5.9
O=C(CCCC(=O)OCC(Cl)=C(Cl)Cl)Nc1ccc(F)cc1,i,9.2*
Cc1occc1-c1nnc(SCC(=O)Nc2ccccc2-c2ccccc2)n1C,i,0.05
CC1(C)C2CCC1(C)C(OC(=O)C[n+]1ccccc1)C2 (stereo not drawn),i,x
CCN(CC)C(=O)C1=C(C)Nc2nc3ccccc3n2C1c1cccc(OC)c1 (stereo not drawn),-7.7*,-7.7
CC(C)Cc1csc(NC(=O)c2ccc(Cl)cc2)c1C(=O)O,i,5.6*
COc1c(Cl)cc(-c2noc(C)c2C(=O)NCc2ccc3c(c2)OCO3)cc1Cl,i,14*
O=[N+]([O-])c1cnc(Sc2ccncn2)s1,i,x
COC(=O)C1=C(C)N(c2ccc(OC)c(OC)c2)C(=O)/C1=C\c1ccco1,i,0.96
CC(C)c1nc(SCC(=O)N2CCN(c3ccccc3)CC2)c2c(=O)n(C)c(=O)n(C)c2n1,i,6.2*
O=P(c1ccccc1)(c1ccccc1)c1nc(-c2ccc(Cl)cc2)oc1N1CCOCC1,i,x
Cc1ccc(C(C)C)c(OCCCN(C)Cc2ccccc2)c1,i,x
COc1cc(NC(=O)C(=O)NNC(=O)C2CCCCC2)c(OC)cc1Cl,i,9.8*
CCOC(=O)c1ccc(NC(=O)COc2ccc(S(=O)(=O)NC(C)CC)cc2)cc1 (stereo not drawn),i,1
CCN(Cc1ccccc1)C(=O)c1ccc(Cl)cc1[N+](=O)[O-],i,0.59
CN(c1ccccc1)S(=O)(=O)c1cccc(NC(=O)CSc2ncc(C(F)(F)F)cc2Cl)c1,i,9.7*
O=c1ccc2cc3c([nH]c4ccc(Br)cc43)oc-2c1O,i,9.7*
Nc1nc(SCC(=O)Nc2ccc([N+](=O)[O-])cc2)[nH]c(=O)c1NC(=O)c1ccc(Br)o1,i,x
Cc1[nH]n(-c2ccccc2)c(=O)c1/C=N/NC(=O)c1ccc(O)cc1O,i,x
CC(=O)NC1(NC(C)=O)CCN(C)CC1,i,x
CSCC[C@H](N)C(=O)N1CCC(C(=O)N[C@H](C)C(=O)Nc2ccc(C(C)C)cc2)CC1,i,1.4
Cc1c([N+](=O)[O-])c(C/C=N/O)nn1C,i,x
Cc1cccc2cc(C(c3nnnn3Cc3ccccc3)N3CCN(c4ccccc4)CC3)c(=O)[nH]c12 (stereo not drawn),-9*,-9
Cc1ccc2c(CN3C(=O)NC4(CCCCC4)C3=O)cc(=O)oc2c1C,-6.6*,-6.6
SMILES,KCNQ2 block,KCNQ2 enhance
Cc1ccc(CN2CC(C(=O)Nc3ncccc3C)CC2=O)cc1 (stereo not drawn),i,0.26
O=C1CCNCCN1[C@H](CO)c1ccccc1,i,0.98
CC1=C(C)CC(C(=O)Nc2ccc(C(=O)N3CCOCC3)cc2)C(C(=O)O)C1 (stereo not drawn),i,x
c1csc(C(c2nnnn2C2CCCCC2)N2CCCC3(CCCCC3)C2)c1 (stereo not drawn),i,x
O=C1c2cccc3c([N+](=O)[O-])ccc(c23)C(=O)N1c1ccccn1,i,x
N=c1n(CCN2CCCCC2)c2ccccc2n1CC(O)COc1ccccc1 (stereo not drawn),i,x
Cc1ccc2[nH]c(C(=O)N3CCN(C(c4ccccc4)c4ccccc4)CC3)cc2c1,-5.8*,-5.8
COc1ccccc1NS(=O)(=O)c1cc(C(=O)NCC(C)(C)N2CCOCC2)ccc1C,i,6.7*
O=C(NCCCCc1ccccc1)c1ccc(Br)cc1,i,1.2
CN(Cc1ccccc1)C(=O)CSc1nc2ccccc2c(=O)n1Cc1ccco1,i,x
O=Cc1cn(CCOc2ccccc2F)c2ccccc12,i,1.5
COc1ccc(C)cc1S(=O)(=O)N(CC(=O)Nc1cccc([N+](=O)[O-])c1)c1ccccc1,i,0.79
CC(C)CC(=O)Nc1nnc(CSCc2ccc(F)cc2)s1,i,0.27
COC(=O)CNC(c1ccccc1)c1cc(Br)ccc1NC(=O)OCc1ccccc1 (stereo not drawn),-7.4*,-7.4
COc1ccc(Cn2c(S(=O)(=O)CC(N)=O)nc3ccccc32)cc1[N+](=O)[O-],i,x
CC(=O)N1C(C(=O)O)Cc2c([nH]c3ccccc23)C1(C)C (stereo not drawn),i,7.3*
Cc1cc(NC(=O)c2cn(C3CCCCC3)c(=O)c3c2c2ccccc2n3C)no1,-5.8*,-5.8
